D1 potentiator – enhances dopamine response at the human D1 receptor; P21728; 0.036% of 360,000 active; HEK293 TREx D1 cells, calcium flux, dopamine EC20 potentiation; AID 504651; potentiation, % at 10 µM; in the data active means potentiation above about 30%; further: 0% is about no effect
TRHR enhancer-1 – allosterically enhances the human TRH receptor; 0.66% of 360,000 active; P34981; TRHR cells, fluo-8 calcium fluorescence, EC20 TRH enhancement; enhancement, % at 2 µM; in the data active means enhancement above about 30%; further: 0% is about no effect
Target sequence (P34981 whole entry, looked up): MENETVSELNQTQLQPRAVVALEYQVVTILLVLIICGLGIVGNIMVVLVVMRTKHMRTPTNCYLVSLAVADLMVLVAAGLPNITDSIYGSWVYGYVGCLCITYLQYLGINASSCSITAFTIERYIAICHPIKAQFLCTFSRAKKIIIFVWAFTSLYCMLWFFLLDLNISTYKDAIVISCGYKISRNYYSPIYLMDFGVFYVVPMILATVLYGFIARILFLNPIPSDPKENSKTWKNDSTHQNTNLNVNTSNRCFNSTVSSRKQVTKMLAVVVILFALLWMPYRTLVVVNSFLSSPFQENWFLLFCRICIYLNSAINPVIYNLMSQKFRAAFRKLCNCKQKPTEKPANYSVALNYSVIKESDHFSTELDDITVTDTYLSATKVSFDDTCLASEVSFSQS
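TRHR-expressing cells loaded with fluo-8 calcium dye were read kinetically (ex 480/em 530) during compound addition, then stimulated with an EC20 of TRH (10 nM final). Enhancement of the Gq-mediated intracellular calcium response was scored.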
D1 agonist – agonists of human D1 dopamine receptor | AID 504660 | 1% of 360,000 active | activation, % at 2 µM | P21728 | HEK293 T-REx D1 cells, calcium flux, agonist mode; in the data active means activation above about 30%; further: 0% is about no effect
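Agonism was scored from calcium flux recorded over 180 s (1 read/s) after pintool compound addition, following a 10-cycle baseline. Cells were inducible force-coupled HEK293 TREx D1, plated overnight at 30 C and loaded with no-wash calcium dye.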
D1 antag – antagonists of human D1 dopamine receptor; AID 504652; activity change, negative = inhibition, % at 10 µM; P21728; HEK293 TREx D1 cells, calcium flux, dopamine EC80; active compounds read low; 3.2% of 360,000 active; in the data active means activity change below about -30%; further: on the % scale 0 is the no-effect control and ±100 the full control effect
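Inducible Hek293 Trex D1 cells (tetracycline, overnight, 30 C). Calcium dye 30–90 min RT. Antagonist mode: EC80 dopamine added after 180 s compound read.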
TRHR agonist-1 – activates the human TRH receptor | TRHR cells, calcium flux fluo-8, FDSS agonist mode | activation, % at 2 µM | 0.18% of 360,000 active; in the data active means activation above about 30%; further: 0% is about no effect
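Agonist-mode FDSS calcium read (Ex 480/Em 530, 1 s cycles) in 1536-well TRHR cells with fluo-8 dye, after 10-cycle baseline and 23 nL compound addition; TRH at EC20 (10 nM final) added afterwards for the enhancer phase.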
TRHR enhancer-2 – human TRH receptor allosteric enhancement confirmation; 970 tested, under 10 active; TRH receptor cell assay, enhancer confirmation qHTS; activity change, negative = inhibition, % at 46.1 µM; AID 493076; shares compounds with TRHR enhancer-1;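 further: compound effect scored on response to added TRH at EC20 of 10 nM; 0% is about no effect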
TRHR agonist-2 – confirmation of human TRH receptor agonists. shares compounds with TRHR enhancer-1. TRHR-expressing cells, agonist activation read-out. Potency, µM (highest dose often 46.1 µM), for inactives: top-dose activation, most hits filed as activators. 8% of 970 active; further: potency means the concentration at half of the fitted maximal effect; 0% is about no effect; nearly all actives have a fitted effect of over 75% in size
The depositor's hits bear a star; ? = inconclusive; . = no result shown; ! = repeats disagree. Shown are actives, neighbours in structure and some others; about 4.7% of the full set was active somewhere. Unless noted, the call rests on the fitted dose curve; in most records, active means well fitted curve in the direction sought with a large enough effect; inconclusive means small, poorly fitted or top-dose-only effect, or another doubt; inactive means no such curve, though single readings can be large; an effect the other way counts as inactive or inconclusive.

SMILES | D1 potentiator | TRHR enhancer-1 | D1 agonist | D1 antag | TRHR agonist-1 | TRHR enhancer-2 | TRHR agonist-2
CCOC(=O)c1[nH]cnc1C(=O)Nc1ccc(C)cc1 | 1 | 51* | 1 | 13 | 0 | -2 | 5%
CCC(=O)NC(c1cccs1)c1cc(Br)c2cccnc2c1O (stereo not given) | -2 | 4 | -2 | 21 | 0 | . | .
COc1ccc(-c2ccc3c(c2)S(=O)(=O)c2cccc(C(=O)NC4CCCCC4)c2C3=O)cc1OC | 1 | 1 | 2 | 11 | 1 | . | .
Cc1ccc(SCc2ccc(C(=O)Nc3ccccc3C(=O)NC(C)C)cc2)cc1 | 17 | 1 | 11 | -7 | 0 | . | .
CCCN(CC1CC1)C(=S)NC(=O)c1cc(Br)ccc1Cl | -3 | 16 | -1 | 4 | 0 | . | .
COc1ccc(NC(=O)CSc2nc(-c3cccs3)cc(C(F)(F)F)n2)c(OC)c1 | 0 | 12 | 5 | 10 | 3 | . | .
CCn1c(CNC(=O)COc2ccc(C(C)C)cc2)nnc1SCC(=O)Nc1cc(F)ccc1C | 1 | 41* | 5 | 11 | -1 | -3 | 3%
O=C(c1ccc2c(c1)OCO2)C1CCCN(C(=O)c2cnn(Cc3ccccc3)c2)C1 (stereo not given) | -6 | 41* | 1 | -5 | -1 | -7 | 0%
CC1=C(C(=O)Nc2cccc(C(F)(F)F)c2)C(c2ccccn2)n2ncnc2N1 (stereo not given) | -1 | 2 | 1 | 12 | 0 | . | .
COc1ccc2c(c1)c(=O)c(C(=O)c1ccc(F)cc1)cn2CC(=O)Nc1ccc2c(c1)OCCO2 | 0 | 5 | 6 | 15 | 1 | . | .
O=C(/C=C/c1cccs1)Nc1ccncc1 | -3 | 8 | 0 | -2 | -1 | . | .
Cc1ccc(O)c(C(=O)c2cc(C#N)c3nc4ccccc4n3c2)c1 | 8 | 1 | 62* | 7 | 42* | -2 | ?
Cc1ccc(S(=O)(=O)/N=C2\C=C(Nc3cccc(C(=O)O)c3)C(=O)c3ccccc32)c(C)c1 | 1 | 61* | -2 | 2 | -2 | -12 | 3%
CC(Oc1ccccc1)C(=O)Nc1ccc(F)c(S(=O)(=O)N2CCOCC2)c1 (stereo not given) | -1 | 8 | 6 | -5 | 0 | . | .
CC(C)c1ccc(NC(=O)COC(=O)CSc2nnc(N)s2)cc1 | -4 | 8 | 3 | -10 | 0 | . | .
Cc1nnsc1NC(=O)OCCCl | -1 | 17 | 1 | -7 | 1 | . | .
Cc1c(-n2cc(C(=O)c3ccccc3O)cc(C#N)c2=O)c(=O)n(-c2ccccc2)n1C | -12 | -2 | 36* | -6 | 42* | -8 | ?
COC(=O)C1=NN(C(=O)c2ccc(Cl)cc2)C(O)(c2ccccc2)C1 (stereo not given) | -4 | -6 | 30* | 3 | 47* | -7 | 18µM*
N#C/C(=C\c1ccc(N2CCOCC2)o1)C(=O)NCCc1ccccc1 | 0 | 7 | 124* | 2 | 58* | 3 | 18µM*
OCCNCCCCOc1cccc(Br)c1 | -2 | 3 | 17 | -2 | 1 | . | .
CCOc1ccccc1CN1C(=O)c2ccccc2C1C(=O)NC1CCCCCC1 (stereo not given) | 1 | -5 | -1 | -5 | -1 | . | .
Cc1ccc(N2CCN(C(=S)c3ccc(N(C)C)cc3)CC2)cc1 | -4 | -5 | 1 | -11 | -1 | . | .
CCc1ccc(N2CC(C(=O)OCC(=O)c3c(N)n(CC(C)C)c(=O)n(C)c3=O)CC2=O)cc1 (stereo not given) | -1 | 5 | 1 | -13 | 0 | . | .
Cn1c(CN2CCCC2)nc2cc(NC(=O)c3ccco3)ccc21 | -5 | 55* | 0 | -10 | 0 | -3 | -1%
COc1cc(CNc2ncc(-c3ccc(Br)cc3)n2C)cc(OC)c1O | -9 | 41* | 2 | -42* | 0 | 0 | 5%
SMILES | D1 potentiator | TRHR enhancer-1 | D1 agonist | D1 antag | TRHR agonist-1 | TRHR enhancer-2 | TRHR agonist-2
O=[N+]([O-])c1cccc(N=Cc2sc3ccccc3c2O)c1 | 0 | 43* | 5 | -12 | 1 | -3 | 0%
O=C(NC1CCCCCC1)c1ccc(=O)n(Cc2ccccc2)n1 | -3 | 55* | 4 | -24 | 0 | -4 | 0%
CCCCN(C(=O)C1CC(=O)N(c2ccc(C)cc2)C1)c1c(N)n(CCC)c(=O)[nH]c1=O (stereo not given) | -2 | 28 | 0 | 9 | 0 | . | .
CS/C(=C\[N+](=O)[O-])Nc1ccc(OC(F)(F)F)cc1 | -1 | 43* | 6 | -9 | 1 | -3 | ?
COc1cc(/C=C2\SC(=S)N(Nc3ncc(C(F)(F)F)cc3Cl)C2=O)ccc1O | -1 | 26 | 97* | 9 | 47* | 1 | ?
COc1ccc(-c2nc3cc(NC(=O)COc4ccc(F)cc4)ccc3o2)cc1 | -1 | 10 | 1 | -5 | 1 | . | .
CCCCCn1c(CN2CC(C)OC(C)C2)nc2c1c(=O)n(C)c(=O)n2C (stereo not given) | -1 | 42* | 5 | 11 | 0 | 9 | 0%
CN1CCN(C(=O)c2ccc(COc3cc(Cl)ccc3Cl)o2)CC1 | -6 | 4 | 4 | 11 | 0 | . | .
COc1cc(/C=C(/C#N)C(=O)NC(C)c2ccccc2)cc(OC)c1O (stereo not given) | 1 | 0 | 95* | 4 | 118* | 8 | 21µM*
CC(C)CN(c1ccccc1)S(=O)(=O)c1nnc(NC(=O)C2CCCCC2)s1 | -2 | -6 | 24 | -1 | 0 | . | .
CC(=O)Nc1cc(NC(C)=O)c(N=Nc2ccccc2)cc1C | -1 | 63* | 1 | 6 | 0 | -3 | 2%
COc1cccc2c(=O)c3ccoc3n(C)c12 | 2 | 42* | -5 | 2 | -1 | -5 | 2%
COc1cc(/C=C(\C#N)c2[nH]nc(N)c2C#N)cc(OC)c1O | 3 | 20 | 36* | 5 | 62* | 9 | ?
Cc1cccc(NS(=O)(=O)c2ccc(C)c(C(=O)NCC(c3cccs3)N(C)C)c2)c1 (stereo not given) | 1 | 42* | 12 | 0 | 1 | 2 | 3%
CCC(C)NCC(O)(c1ccc(Cl)cc1)c1ccc(Cl)cc1 (stereo not given) | -3 | 50* | 6 | 11 | 1 | -5 | ?
COc1ccc(Cl)cc1NC(=O)c1ccc(CN2C(=O)CCn3nc(C)cc32)cc1 | -1 | 1 | -1 | -16 | 0 | . | .
Nc1cccnc1Oc1ccccc1F | 1 | 2 | 2 | 28 | 1 | . | .
O=C(NCc1cn(-c2ccccc2)nc1-c1ccccc1)c1ccc([N+](=O)[O-])cc1 | -1 | 44* | 1 | -9 | 1 | -7 | -1%
